Source: PubChem BioAssay (NCATS)
Records with an inconclusive call do not appear. Unless noted, calls come from the whole dose curve; as a rule, active = well fitted curve in either direction with a large enough effect (not every such curve was filed as active); inconclusive = small, poorly fitted or top-dose-only effect, or another doubt; inactive = flat fitted curve, though single readings scatter.

Key:
[1] = AP1 Signaling Pathway (AID 357); settings: ME-180 AP-1-bla reporter, EGF-induced, beta-lactamase ratio, 5 h; at 17.2 µM (top of the series) unless noted; note: % is set by controls: 0 for no effect and ±100 for the full control effect
How it was run: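 Titration-series screen for positive or negative modulators of EC50 EGF-induced signaling in ME-180 cells carrying an AP-1-driven beta-lactamase reporter. After 5 hours at 37 degrees Celsius, CCF4 460nm/530nm emission ratio gave %Activity; AC50 values derived.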

[2] = NFAT Signaling Pathway (AID 444); settings: Jurkat NFAT-bla M1, carbachol, beta-lactamase ratio, 5 h; at 17.2 µM (top of the series) unless noted;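 note: carbachol stimulus at about its EC50 of 1 µM final; % is set by controls: 0 for no effect and ±100 for the full control effect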
How it was run: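 Jurkat cells with NFAT-driven β-lactamase reporter and co-expressed M1 receptor, stimulated with carbachol (final 1 uM, ~EC50), compound titration, 5 h at 37 °C. CCF4 loaded 1 h at RT; 460/530 nm ratio gave %activity and AC50.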

[3] = Stat Signaling Pathway (AID 446); settings: ME-180 (cervical carcinoma) SIE beta-lactamase reporter, IL-6 stimulated, 5 h; at 17.2 µM (top of the series) unless noted;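 note: ME-180 cervical cancer cells given 40 pM IL-6 alongside compound; SIE-controlled beta-lactamase reporter measured as 460/530 nm FRET emission ratio; % is set by controls: 0 for no effect and ±100 for the full control effect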
How it was run: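 Normalization used AC90 stimulation (300 pM IL-6) and AC90 inhibition (125 nM pan-JAK inhibitor at 40 pM IL-6). The underlying signal is SIE-driven beta-lactamase in ME-180 cells after 5 h IL-6 exposure with compound.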

[4] = target: Glucocorticoid receptor (Homo sapiens) (UniProt P04150); experiment: GR-GFP Redistribution (AID 450;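 active = compounds whose dose series gives a full or clear partial fitted curve of increased nuclear translocation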; note: potency is the fitted concentration of half-maximal effect)
Chain of Glucocorticoid receptor (Homo sapiens) (P04150 whole entry, looked up): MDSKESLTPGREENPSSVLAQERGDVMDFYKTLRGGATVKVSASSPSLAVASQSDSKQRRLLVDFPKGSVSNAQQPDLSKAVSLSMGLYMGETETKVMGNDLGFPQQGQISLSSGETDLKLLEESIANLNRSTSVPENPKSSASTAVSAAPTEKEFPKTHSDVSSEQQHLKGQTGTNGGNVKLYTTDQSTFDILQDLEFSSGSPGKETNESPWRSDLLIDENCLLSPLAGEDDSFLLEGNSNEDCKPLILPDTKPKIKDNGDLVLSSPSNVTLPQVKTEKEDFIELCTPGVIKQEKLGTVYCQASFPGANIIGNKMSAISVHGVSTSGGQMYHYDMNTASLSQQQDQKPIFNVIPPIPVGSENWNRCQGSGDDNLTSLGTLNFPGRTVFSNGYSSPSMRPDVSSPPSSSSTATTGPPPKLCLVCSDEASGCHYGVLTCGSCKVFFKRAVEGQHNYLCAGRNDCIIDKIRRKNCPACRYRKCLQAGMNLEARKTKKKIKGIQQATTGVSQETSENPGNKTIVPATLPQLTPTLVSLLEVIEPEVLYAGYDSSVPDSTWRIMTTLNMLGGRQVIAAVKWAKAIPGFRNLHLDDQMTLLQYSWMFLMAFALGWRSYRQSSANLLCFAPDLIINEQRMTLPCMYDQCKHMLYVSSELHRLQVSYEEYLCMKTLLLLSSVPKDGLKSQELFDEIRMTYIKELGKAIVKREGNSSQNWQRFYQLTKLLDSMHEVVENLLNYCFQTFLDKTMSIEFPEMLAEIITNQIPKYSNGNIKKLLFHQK

CC(=O)C1=C(O)C(=O)N(c2ccc(Br)cn2)C1c1ccccc1F (stereo not given)
inactive: activity change, negative = inhibition [1] -1.6% | activity change, negative = inhibition [2] 1.82% | activity, negative = inhibition [3] -16.8% | Potency [4] > 20.6 µM

Cn1c(=O)[nH]c2cc(Cl)cnc21
inactive: activity change, negative = inhibition [1] 7.54% | activity change, negative = inhibition [2] 3.47% | activity, negative = inhibition [3] 5.04% | Potency [4] > 20.6 µM

O=C(NCC(F)(F)F)Nc1nnc(C(F)(F)F)s1
inactive: activity change, negative = inhibition [1] -9.88% | activity change, negative = inhibition [2] -2.8% | activity, negative = inhibition [3] -4.37% | Potency [4] > 20.6 µM

C=CCSc1nc(C)c(CC=C)c(=O)[nH]1
inactive: activity change, negative = inhibition [1] -0.627% | activity change, negative = inhibition [2] -22.4% | activity, negative = inhibition [3] 0.0275% | Potency [4] > 20.6 µM

COc1cc([C@@H]2[C@H]3CN(C)CC=C3C(C#N)=C(N)C2(C#N)C#N)cc2c1OCO2
inactive: activity change, negative = inhibition [1] -11% | activity change, negative = inhibition [2] 9.82% | activity, negative = inhibition [3] 10.9% | Potency [4] > 20.6 µM

Cc1nnc2n(-c3ccccc3)c(=O)c3c4c(sc3n12)CC(C)CC4 (stereo not given)
inactive: activity change, negative = inhibition [1] 3.4% | activity change, negative = inhibition [2] -3.87% | activity, negative = inhibition [3] -2.29% | Potency [4] > 20.6 µM

CCN(CC)C(=O)COn1c(SCC(=O)N(CC)CC)nc2ccccc2c1=O
inactive: activity change, negative = inhibition [1] -3.71% | activity change, negative = inhibition [2] 17.3% | activity, negative = inhibition [3] 9.4% | Potency [4] > 20.6 µM

COC(=O)c1nn2c(C(F)(F)F)cc(-c3ccc(Br)o3)nc2c1Br
inactive: activity change, negative = inhibition [1] 0.345% | activity change, negative = inhibition [2] -16.6% | activity, negative = inhibition [3] 0.255% | Potency [4] > 20.6 µM

Cc1noc(NS(=O)(=O)c2ccc(NC(=O)COc3ccccc3)cc2)c1C
inactive: activity change, negative = inhibition [1] 2.17% | activity change, negative = inhibition [2] 1.26% | activity, negative = inhibition [3] -0.515% | Potency [4] > 20.6 µM

Oc1ccc(C=Nc2ccc3ncccc3c2)c(O)c1
inactive: activity change, negative = inhibition [1] 26.2% | activity change, negative = inhibition [2] -26.8% | activity, negative = inhibition [3] 13.2% | Potency [4] > 20.6 µM

S=c1nc(-c2ccccc2)[nH]n1-c1ccccc1
inactive: activity change, negative = inhibition [1] 21.6% | activity change, negative = inhibition [2] 5.29% | activity, negative = inhibition [3] -1.15% | Potency [4] > 20.6 µM

CCn1cc(/C=N/O)c(C)n1
inactive: activity change, negative = inhibition [1] -0.439% | activity change, negative = inhibition [2] -4.37% | activity, negative = inhibition [3] 14% | Potency [4] > 20.6 µM

CCOC(=O)CSc1nc(N(C)C)nc(N(C)C#N)n1
inactive: activity change, negative = inhibition [1] 4.52% | activity change, negative = inhibition [2] -3.44% | activity, negative = inhibition [3] -0.469% | Potency [4] > 20.6 µM

COc1cc(C(=O)Nc2ccccn2)cc(OC)c1OC
inactive: activity change, negative = inhibition [1] 1.72% | activity change, negative = inhibition [2] 12% | activity, negative = inhibition [3] 25.9% | Potency [4] > 20.6 µM

COc1cccc(Cn2c(NCc3ccccn3)nc3c2c(=O)n(C)c(=O)n3C)c1
inactive: activity change, negative = inhibition [1] -10.2% | activity change, negative = inhibition [2] 7.02% | activity, negative = inhibition [3] -15.6% | Potency [4] > 20.6 µM

O=C(C1=C(O)C(=O)N(CCN2CCOCC2)C1c1cccnc1)c1cc2ccccc2o1 (stereo not given)
inactive: activity change, negative = inhibition [1] 8.94% | activity change, negative = inhibition [2] -4.55% | activity, negative = inhibition [3] 3.87% | Potency [4] > 20.6 µM

C[C@@H]1C[C@H](Nc2ccccc2)c2ccccc2N1C(=O)c1cccnc1
inactive: activity change, negative = inhibition [1] 5.62% | activity change, negative = inhibition [2] -3.58% | activity, negative = inhibition [3] -2.73% | Potency [4] > 20.6 µM

CCCc1nnc(NC(=O)c2c(O)c3c([nH]c2=O)CCCC3)s1
inactive: activity change, negative = inhibition [1] -4.44% | activity change, negative = inhibition [2] -18.4% | activity, negative = inhibition [3] 12.4% | Potency [4] > 20.6 µM

CCC1(C)Cc2c(sc3nc4n(c(=O)c23)CCS4)CO1 (stereo not given)
inactive: activity change, negative = inhibition [1] -20.5% | activity change, negative = inhibition [2] -16.6% | activity, negative = inhibition [3] -2.05% | Potency [4] > 20.6 µM

O=C(c1cccc2ccccc12)N1CCC(N2CCN(c3ccccc3)CC2)CC1
inactive: activity change, negative = inhibition [1] -7.39% | activity change, negative = inhibition [2] -0.0782% | activity, negative = inhibition [3] -1.11% | Potency [4] > 20.6 µM
